Screens as filed in PubChem BioAssay.
Tg IFNy HTS: blocks Toxoplasma gondii growth in the presence of IFN-gamma. Toxoplasma gondii growth in IFN-gamma-treated host cells; active compounds read low. activity change, negative = inhibition, % (concentration not given with the values). hit rate 3.8% among 69,000; in the data active = activity change below about -70%, passing the limit was not always enough;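 also: host cells are HeLa cells infected with Toxoplasma gondii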
* = called active by the depositor; i = inactive. This excerpt belongs to a sample that is enriched for hits.

SMILES | Tg IFNy HTS
CC(=O)Nc1cccc2nc(CN3CCCC(C(=O)c4cccc5ccccc45)C3)ccc12 (centres undefined) | 21
Cc1noc(C)c1C(=O)Nc1ccc(Sc2ccccc2)nc1Sc1ccccc1 | -89*
O=S(=O)(Nc1ccccc1N1CCOCC1)c1cccc2nonc12 | -45
COc1ccccc1CC(=O)N1CCCC1c1cc2nc(C)cc(C(F)(F)F)n2n1 (centres undefined) | -21
Cc1ccc(Cl)cc1NC(=O)c1nnn(Cc2nc(-c3ccccc3)oc2C)c1C | -45
C[C@@H]1CCCCO[C@@H](CN(C)C(=O)c2ccncc2)[C@H](C)CN([C@H](C)CO)C(=O)c2cc(NS(=O)(=O)c3cccs3)ccc2O1 | -20
CCn1c(C2CCCN(C(=O)c3cccc4cc(C)oc34)C2)nn(C)c1=O (centres undefined) | -2
COc1ccc(OCC(=O)N2CCC3(CC2)Nc2cc(C)ccc2-n2cccc23)cc1 | 31
CCOCC(=O)NCCc1csc(-c2ccc(Cl)cc2)n1 | -38
CCN(Cc1nc(COC)no1)C(=O)c1cccnc1N1CCOCC1 | -19
CC(O)(C(=O)NCc1cccnc1-n1cnc2ccccc21)c1ccccc1 (centres undefined) | -39
Cc1ccc(-c2nc(CN(c3ccccc3)S(=O)(=O)c3ccccc3)c(C)o2)cc1 | 1
CCN1c2cc(C)ccc2-n2cccc2C12CCN(C(=O)NCC(=O)OC)CC2 | 67
CCN1c2ccccc2C(=O)NC12CCN(C(=O)Nc1cc(Cl)ccc1OC)CC2 | -66
CCc1ccc(S(=O)(=O)N2CCCn3nnc(Cn4cccn4)c3C2)cc1 | -47
Cn1nc(C2CCN(c3ncccc3C(N)=O)CC2)n(-c2ccccc2)c1=O | -64
CC(CCCC(C)(C)O)CCN1CCC2(CC1)C(=O)NCCCN2C (centres undefined) | 7
C[C@H](CO)N1C[C@H](C)[C@H](CN(C)Cc2ccc(Cl)c(Cl)c2)Oc2c(NS(=O)(=O)c3ccc(F)cc3)cccc2C1=O | -85*
COc1cc(NC(=O)c2nc(-c3cccc(F)c3)n3c2CCCCC3)cc(OC)c1OC | -105*
CN(C)CC1(O)CCCN(C(=O)CCOc2ccccc2)C1 (centres undefined) | 5
Cn1c(CSCCOc2ccccc2)nnc1SCc1ccc(Cl)cc1Cl | -43
CNc1cc2c(Nc3cccc(Br)c3)ncnc2cn1 | -16
O=C(CCc1nc(-c2ccccc2F)no1)N[C@H]1COC[C@@H]1N1CCCCC1 | 3
COc1ccc(Cl)cc1C(=O)NCCc1sc(-c2cccc(F)c2)nc1C | 4
O=C(c1cn2c(n1)CSCC2)N1CCC(Cc2ccccc2)CC1 | -20
SMILES | Tg IFNy HTS
O=C(CSc1cccc2cccnc12)OCC(=O)c1ccccc1 | -89*
COC(=O)c1sccc1S(=O)(=O)Nc1ccc(Nc2ccccc2)cc1OC | -1
Cc1cccc(C)c1OCCCN(C)C(=O)CN1CCOC1=O | 54
Cc1ccc(-c2nc(CN3CCN(C(=O)Nc4cccc(Cl)c4)CC3)c(C)o2)cc1 | 1
Cc1nc(Nc2n[nH]c3c2CN(C(=O)N[C@H](CN(C)C)c2ccccc2)C3(C)C)c2sccc2n1 | -75*
CCCn1ncc(CN(Cc2ccncc2)Cc2ccc(OC)cc2)c1C | 61
COCCN(C)C(=O)c1ccc2onc(-c3coc(C)n3)c2c1 | i
O=C1CCCN1Cc1ncn2c1CN(S(=O)(=O)c1cccc(F)c1)CCC2 | 3
CN(C)c1ccc(NC(=O)Cn2c(=O)cc(-c3nc(C4CC4)no3)c3ccccc32)cc1 | 30
C=CCOCC1CC2OCCN(C(=O)c3ccc4ncccc4c3)C2C1 (centres undefined) | -6
Cc1cc(C)c2nc(C)cc(C(=O)Nc3ccccc3-c3ccccc3)c2c1 | -30
COCCN1C(=O)CCc2cc(NS(=O)(=O)c3cccc4nsnc34)ccc21 | 34
CCCc1ccc(S(=O)(=O)N2CCc3nc(-c4cccc(OC)c4)sc3C2)cc1 | 2
COc1ccc(-c2nc(CN3C(=O)C(O)(c4ccc(C)cc4)c4ccccc43)c(C)o2)cc1 (centres undefined) | -124*
Fc1cccnc1OCC12CCCOC1CCN(Cc1ccncc1)C2 (centres undefined) | 3
COc1cccc(S(=O)(=O)N2CCCCN3[C@H](CO)[C@H](c4ccc(C#CCC(C)C)cc4)[C@H]3C2)c1 | -81*
COc1ccc(-c2nc(Nc3cc(OC)cc(OC)c3)c3ccccc3n2)cc1 | -30
Cc1ccc2nc(-c3ccc(Cl)c(C)c3)cn2c1 | -97*
CCOC(=O)[C@@]12CCCN(Cc3ccccn3)C[C@@H]1CN(S(C)(=O)=O)C2 | -23
CCOC(=O)c1cnn(C)c1NS(=O)(=O)c1ccc(Cl)cc1 | -62
CCc1nc(C)c(C(=O)N(C)Cc2ccc3nsnc3c2)o1 | -3
c1ccc(-c2csc3ncnc(NCC4CCCO4)c23)cc1 (centres undefined) | -60
Cc1nc(NC(=O)c2cnccn2)ccc1Br | 455
CCOc1ccc(-c2nc3c(s2)CN(S(=O)(=O)c2ccccc2Cl)CC3)cc1 | -89*
